In the library only some 2.4% were active in any assay of this set; here they are far more common.
Pol kappa inh: blocks human DNA polymerase kappa activity; Q9UBT6; purified Pol kappa, fluorescent DNA synthesis assay, 10 min; Potency, µM (series often up to 107 µM), inactives show top-dose activity, negative = inhibition, most hits filed as inhibitors; 400,000 tested, 0.53% active; note: % is set by controls: 0 for no effect and ±100 for the full control effect
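Kinetic fluorescence readout at 0 and 10 min followed reaction start with substrate at 50 nM final. Beforehand, enzyme (10 nM Pol kappa) stood 15 min with compound at room temperature; buffer-only wells were negative controls.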
Pol iota inh: blocks human DNA polymerase iota activity; Q9UNA4; 390,000 tested, 1% active; AID 588590; Pol iota fluorescent replication assay, 10 min; Potency, µM (doses to about 115 µM), for inactives: top-dose activity, negative = inhibition, actives largely listed as inhibitors
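Fluorescent replication assay read twice, at 0 min and 10 min after adding 50 nM (final) substrate. Enzyme (10 nM) and compounds were first incubated 15 min at room temperature; enzyme-free buffer wells were negative controls.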
WRN helicase inh: blocks human WRN helicase; Q14191; WRN helicase unwinding, fluorescent forked duplex, kinetic; Potency, µM (top dose mostly 114 µM), inactives show top-dose activity change, negative = inhibition, most hits filed as inhibitors; 360,000 tested, 0.46% active; note: % is set by controls: 0 for no effect and ±100 for the full control effect; nearly all actives have a fitted effect of over 55% in size
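Screening of the MLSMR collection measured strand separation of a quenched forked DNA duplex (100 nM) by 20 nM WRN with 2 mM ATP, all final. Compounds were preincubated with enzyme 15 min at room temperature.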
Pol beta inh: blocks human DNA polymerase beta activity | P06746 | Pol beta primer extension/strand displacement, fluorescence kinetic | Potency, µM (titrated, usually from 114 µM), for the others: at the highest dose activity change, negative = inhibition, most hits filed as inhibitors | 340,000 tested, 1.3% active | AID 485314; note: % is set by controls: 0 for no effect and ±100 for the full control effect
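Preincubation: enzyme (10 nM) with compound, 15 min, RT. Reaction: substrate added to 50 nM final. Reads: 0 and 10 min. Analysis: normalized, Hill fit.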
FEN1 inh: blocks human flap endonuclease 1; P39748; Recombinant FEN1 flap cleavage, fluorescence, 15 min; Potency, µM (top dose mostly 114 µM), for inactives: at the highest dose activity change, negative = inhibition, most hits filed as inhibitors; 390,000 tested, 0.35% active; AID 588795; note: % is set by controls: 0 for no effect and ±100 for the full control effect; nearly all actives have a fitted effect of over 65% in size
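Read-out was taken twice, immediately and after 15 min, following addition of 50 nM substrate to 10 nM FEN1 that had sat with test compound for 15 min at room temperature. Curves came from a four-parameter Hill model.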
Pol eta inh: inhibitors of human DNA polymerase eta | Q9Y253 | recombinant Pol eta, fluorescent DNA replication assay | Potency, µM (doses to about 114 µM), without a hit: at the top dose activity change, negative = inhibition, hits mostly inhibitors | 390,000 tested, 1.2% active | AID 588591; note: % is set by controls: 0 for no effect and ±100 for the full control effect
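Pol eta (10 nM) was preincubated with compounds for 15 min at room temperature, after which fluorescent replication substrate (50 nM final) was added to start the reaction. Fluorescence was read kinetically at 0 and 10 min.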
The depositor's hits bear a star; ? = inconclusive; / = no result given; [ ] = another dose, or the depositor's remark. Calls come from the whole dose curve; as a rule, active = well fitted curve in the direction sought with a large enough effect; inconclusive = small, poorly fitted or top-dose-only effect, or another doubt; inactive = no such curve, though single readings can be large; an effect the other way counts as inactive or inconclusive. Potency is the fitted concentration of half-maximal effect.

SMILES	Pol kappa inh	Pol iota inh	WRN helicase inh	Pol beta inh	FEN1 inh	Pol eta inh
O=C(COc1ccccc1F)Nc1ccc(S(=O)(=O)NCc2ccco2)cc1	-8%	7%	-2%	-3%	1%	-11%
O=C(CSc1nc(=O)n2cc(Cl)ccc2n1)NCCc1ccccc1	-36%	?	-25%	/	9%	25µM*
COc1ccccc1C1NC(c2ccc3c(c2)OCO3)=CC(c2cc(Br)ccc2O)N1 (configuration not stated)	-5%	?	/	/	-1%	/
CCOC(=O)C1=C(CSc2nc3c(cc2C#N)CN(C)CC3)OC(N)=C(C#N)C1c1ccncc1 (configuration not stated)	?	32µM*	-29%	?	-13%	?
CCCCN(CC)CCNC(=O)c1cc2c(=O)n(C)c3ccccc3c2s1	-10%	-4%	27%	-1%	?	-12%
O=C(N/N=C/c1cccnc1)c1cccc(NC(=O)c2ccc(Cl)cc2)c1	-20%	?	?	40µM*	-28%	?
COC(=O)c1nc2nc(-c3cccs3)cc(C(F)(F)F)n2n1	6%	16%	-2%	3%	1%	-18%
COc1cc(/C=N\N=C2/SC(CC(=O)O)C(=O)N2c2ccc(O)cc2)ccc1O (configuration not stated)	-7%[60.1 µM]	-10%	-14%	-28%	-4%	5%
CC(NC(=O)/C(=C/c1ccc(OC(F)F)cc1)c1ccccc1)c1ccccc1 (configuration not stated)	-21%	20%	6%	-21%	-9%	-18%
N#CC1=C(N)n2c(s/c(=C\c3ccco3)c2=O)=C(C#N)C1c1ccco1 (configuration not stated)	22µM*	7.9µM*	40µM*	7.1µM*	45µM*	3.2µM*
Nn1c(SCC(=O)NC2CCCCC2)nnc1C1CC1	-18%	1%	-5%	0.32µM*	-1%	1%
CN(C)C(=O)c1ccc(-c2nc(NCc3cccnc3)c3ccccc3n2)cc1	0%[60.1 µM]	/	/	/	/	/
CCOc1ccc(NC2=CC(=O)C(=O)c3ccccc32)cc1	-4%	35µM*	-15%	/	-18%	40µM*
Cc1ccc(C(c2c(O)nc3n(c2=O)CCS3)c2c(O)nc3n(c2=O)CCS3)cc1	-34%	?	?	35%	-4%	-13%
O=C(O)CCC(=O)N1CCc2cc(S(=O)(=O)N3CC=C(c4ccccc4)CC3)ccc21	?	?	-1%	22µM*	-2%	?
O=S(=O)(N/N=C\c1ccccc1O)c1ccc(Cl)cc1	-4%	-11%	1%	-1%	26%	1%
O=C(COc1ccc(-n2cnnn2)cc1)Nc1cccc(Cl)c1Cl	-32%	?	-15%	50µM*	0%	-6%
Cc1cc(SCC(=O)NC(=O)NCc2ccco2)nc2c(C)cccc12	-22%	?	-21%	16µM*	-9%	-26%
COc1ccccc1CNC(=O)Cc1ccc(Br)cc1	-7%	5%	-23%	5%	1%	-8%
Cn1nc(-c2ccc(OCC(=O)Nc3cccc(C(F)(F)F)c3)cc2)c2ccccc2c1=O	-6%	12%	/	?	-8%	79µM*
CC(C)C[C@H](NC(=O)C1CC(=O)N(c2ccc3c(c2)OCO3)C1)C(=O)NC1CCCC1 (some centres not stated)	11%	16%	-9%[11.6 µM]	14%	-3%	89µM*
CSCCC(C(=O)OC1CCOC1=O)N1C(=O)c2ccccc2C1=O (configuration not stated)	?	?	?	-22%	-9%	35µM*
Cc1ccc(S(=O)(=O)N/N=C\c2cc3c(cc2Br)OCO3)cc1	-8%	-2%	-1%	-25%	-6%	-3%
CCc1ccc2nc(NC(=O)c3ccc4c(=O)[nH]c(CN5CCOCC5)nc4c3)sc2c1	-21%	?	?	79µM*	-3%	50µM*
O=C1COc2ccc(C(=O)COC(=O)c3ccco3)cc2N1	10%	24%	3%	6%	4%	0%
SMILES	Pol kappa inh	Pol iota inh	WRN helicase inh	Pol beta inh	FEN1 inh	Pol eta inh
CCc1ccc(NS(=O)(=O)c2ccc(-c3cc(C)no3)cc2)cc1	-31%	18%	/	-2%	-7%	-18%
O=C(O)c1ccccc1NS(=O)(=O)c1ccc(NN=Cc2ccc(F)cc2)c([N+](=O)[O-])c1	-19%	-18%	?	/	-23%	35µM*
COc1cccc(=O)c2c(C)n(CC(=O)c3ccccc3)c(C)c12	-27%	?	-13%	22µM*	-14%	?
COCCNC(=O)C1Nc2ccc(C(F)(F)F)cc2C2C=CCC12 (configuration not stated)	-14%	?	13%	/	-1%	-20%
Cc1cc([N+](C)(C)C)cc(C)c1/C=C/c1ccnc2ccccc12	?	?	/	/	22µM*	/
O=c1cc(-c2ccccc2Cl)oc2c(NS(=O)(=O)c3cc(Cl)cc(Cl)c3O)ccc(O)c12	?	40µM*	?	45µM*	-36%	32µM*
COc1cc(N(C)C)c(OC)cc1/C=C1\Cc2ccccc2C1=O	-9%	?	/	/	?	/
COCCOC(=O)N1CCN(/[N+]([O-])=N/Oc2ccc([N+](=O)[O-])cc2[N+](=O)[O-])CC1	7%	-9%	/	/	-1%	/
Cc1c(C(=O)Nc2ccc(F)cc2)cn2c(nc3ccccc32)c1C#N	-13%	2%	-1%	-15%	9%	-15%
COc1ccc(-c2cc(C3C4C=CCCC4(C)C(=O)N3Cc3ccccc3)ccc2F)cc1OC (configuration not stated)	-10%	-10%	/	/	-23%	/
CN=c1scc(-c2ccccc2F)n1/N=C/c1ccc(O)c(O)c1O	?	?	56µM*	1.4µM*	?	?
Cc1ccc(C)c(-c2nnc(NC(=O)c3ccc4c(c3)OCCO4)o2)c1	-5%[60.1 µM]	-2%	/	17%	2%	1%
Cc1ccc(CNC(=O)c2c[nH]n3c(=O)c(Cc4ccc(F)cc4Cl)c(C)nc23)cc1	?	?	/	50µM*	?	71µM*
O=C(O)Cc1ccc(NC(=O)c2ccc3c(c2)C(=O)N(Cc2ccccc2)C3=O)cc1	/	/	-8%	/	/	-12%
CCCN1C(=O)/C(=C/c2c(N3CCNC(=O)C3CC(=O)OC)nc3c(C)cccn3c2=O)SC1=S (configuration not stated)	/	/	/	89µM*	/	/
CNc1ccc(C=C2C=CC=C2)cc1	?	5µM*	/	/	1%	/
Cc1nnc(SCC(=O)Nc2sccc2C(N)=O)s1	-13%	?	-6%	/	-14%	-12%
O=C(N/N=C/c1ccco1)c1ccc(N2CCCC2=O)cc1	-11%	?	-14%	?	-6%	?

Screens: PubChem BioAssay, National Center for Advancing Translational Sciences (NCATS)
